PubChem BioAssay AID624116 (National Center for Advancing Translational Sciences (NCATS), 2012)
Records with an inconclusive call do not appear. Where a call stands in place of a potency, no number is given. Active and inactive are the calls of the source. The call rests on the fitted dose curve; in most records, active means well fitted activation curve with a large enough effect; inconclusive means small, poorly fitted or top-dose-only effect; inactive means no such curve, though single readings can be large or run the other way.

Assay: qHTS Assay for Rab9 Promoter Activators: Hit Validation Using Renilla Luciferase Read-Out for Rab9
Settings: Huh7 Rab9 promoter Renilla luciferase reporter, 24 h; series mostly up to 76.9 µM
In short: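 Luciferase reporter read-out: promoter activation measured by luminescence after 10 min with detection reagent at room temperature. Cells were Huh7 with a stable promoter-luciferase construct, treated 24 h at 37 deg C.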
Potency means the concentration at half of the fitted maximal effect.

SMILES	Potency
O=C(CCc1cccc(Cl)c1)NC1CCCN(Cc2ccccc2F)C1 (stereo not drawn)	inactive
O=C(CCNC(=O)c1ccc(Br)o1)NCc1ccc(Cl)cc1	inactive
COCC1CCN(C(=O)c2ccc3oc(Cc4ccccc4)nc3c2)C1 (stereo not drawn)	inactive
O=[N+]([O-])c1cnccc1Nc1ccc(F)cc1	inactive
O=C(NC1CCCC1)C(c1ccc(F)cc1)N(C(=O)c1csnn1)c1ccccc1 (stereo not drawn)	inactive
O=C(NCCc1c[nH]c2ccccc12)C(=O)NCC(c1ccco1)N1CCN(c2ccccc2F)CC1 (stereo not drawn)	inactive
COc1ccccc1OCCCC(=O)NCc1ccco1	inactive
O=C(O)CSc1nnc(-c2ccncc2)n1CCc1ccccc1	inactive
COc1ccc(-c2csc(Nc3ncccn3)n2)cc1C	inactive
CCN(C(=O)COC(=O)c1ccc(C=O)cc1)c1c(N)n(Cc2ccccc2)c(=O)[nH]c1=O	inactive
COc1cccc(C(C(=O)NC2CCCC2)N(CCC(C)C)C(=O)CCC(=O)Nc2cc(C)on2)c1 (stereo not drawn)	inactive
O=C(c1cccc(Oc2ccc([N+](=O)[O-])cc2)c1)N1CCOCC1	inactive
COC(=O)c1ccccc1NC(=O)c1ccc(-c2ccc(Br)cc2)o1	inactive
Cn1c(CCN2CCN(c3ccccc3)CC2)nc2cc(NC(=O)c3ccco3)ccc21	inactive
O=C(CSc1ncccn1)Nc1cccc2ccccc12	inactive
CC(C)C1(CCNC(=O)c2cccs2)CCOC(C)(C)C1 (stereo not drawn)	inactive
O=C(CSc1nnc(-c2csc3c2CCCC3)o1)Nc1ccccc1	inactive
COC(=O)c1ccccc1NC(=O)c1cc(-c2cccs2)on1	inactive
CCOC(=O)c1csc(COc2ccc(OC)cc2)n1	inactive

SMILES	Potency
Cc1nc(SCC(=O)NC(=O)NC(C)(C)C)nc(C)c1C	inactive
CCCCc1cc(=O)oc2cc(OCC(=O)N3CCOCC3)ccc12	inactive
CCOc1cc(C(=O)N=c2sccn2C)ccc1OC(F)F	inactive
Cc1ccc(C(=O)c2cncc(Br)c2)cc1	inactive
O=C(C1COc2ccccc2O1)N1CCN(S(=O)(=O)c2ccccc2)CC1 (stereo not drawn)	inactive
CCC(=O)N1c2ccccc2NC2=C(C(=O)CCC2)C1c1ccc(N(C)C)cc1 (stereo not drawn)	inactive
COc1ccc(NC(=O)CN(C)C(=O)c2ccc(=O)[nH]c2)cc1	inactive
Cc1ccc(C(=O)Nc2ccc(N3CCN(C)CC3)nc2)cc1	inactive
COc1cccc(C2Nc3ccccc3NC3=C2C(=O)CC(C)(C)C3)c1 (stereo not drawn)	inactive
CCCc1cc(C(=O)Nc2ccccc2SC)no1	inactive
O=C(NCCSCc1c(F)cccc1Cl)c1ccc(CN2CCOCC2)cc1	inactive
CN(C)/C=N/c1c(C#N)cnn1-c1nc2ccccc2s1	inactive
COc1ccc(NC(=S)NNC(=O)c2cccs2)cc1	inactive
O=C(CSc1nnc(-c2ccccc2)o1)Nc1ccccc1F	inactive
O=C(CCN1C(=O)c2ccccc2C1=O)Nc1ccc(-c2nc3ccccc3s2)cc1	inactive
COc1ccc(C(c2nnnn2CCc2ccccc2)N2CCN(C3CCCC3)CC2)cc1 (stereo not drawn)	13 µM (active)
COCCSc1ncnc2c1oc1nc3c(cc12)COC(C)(C)C3	inactive
Cc1ccc(C(=O)c2cn[nH]c2-c2ccccc2O)cc1	inactive
CCOC(=O)c1ccccc1NC(=O)CSc1nnc(Cc2cccn2C)n1-c1ccc(F)cc1	36.8 µM (active)
